# What was measured:
# [1] = biological target: T1, Testis-specific serine/threonine-protein kinase 2 (Homo sapiens) (UniProt Q96PF2); conditions: at 1 µM
# T1 sequence (whole entry): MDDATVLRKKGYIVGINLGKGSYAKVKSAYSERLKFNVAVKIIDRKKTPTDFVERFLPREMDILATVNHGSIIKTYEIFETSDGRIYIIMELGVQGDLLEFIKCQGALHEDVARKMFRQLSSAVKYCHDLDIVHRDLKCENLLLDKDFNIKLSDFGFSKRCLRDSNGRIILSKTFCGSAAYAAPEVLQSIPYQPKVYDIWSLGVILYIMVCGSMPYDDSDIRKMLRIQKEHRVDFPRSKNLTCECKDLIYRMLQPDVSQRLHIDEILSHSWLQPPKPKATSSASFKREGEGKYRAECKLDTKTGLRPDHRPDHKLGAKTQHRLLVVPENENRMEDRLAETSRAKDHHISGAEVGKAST
# [2] = biological target: T2, Tyrosine-protein kinase Mer (Homo sapiens) (UniProt Q12866); conditions: at 1 µM
# T2 sequence (whole entry): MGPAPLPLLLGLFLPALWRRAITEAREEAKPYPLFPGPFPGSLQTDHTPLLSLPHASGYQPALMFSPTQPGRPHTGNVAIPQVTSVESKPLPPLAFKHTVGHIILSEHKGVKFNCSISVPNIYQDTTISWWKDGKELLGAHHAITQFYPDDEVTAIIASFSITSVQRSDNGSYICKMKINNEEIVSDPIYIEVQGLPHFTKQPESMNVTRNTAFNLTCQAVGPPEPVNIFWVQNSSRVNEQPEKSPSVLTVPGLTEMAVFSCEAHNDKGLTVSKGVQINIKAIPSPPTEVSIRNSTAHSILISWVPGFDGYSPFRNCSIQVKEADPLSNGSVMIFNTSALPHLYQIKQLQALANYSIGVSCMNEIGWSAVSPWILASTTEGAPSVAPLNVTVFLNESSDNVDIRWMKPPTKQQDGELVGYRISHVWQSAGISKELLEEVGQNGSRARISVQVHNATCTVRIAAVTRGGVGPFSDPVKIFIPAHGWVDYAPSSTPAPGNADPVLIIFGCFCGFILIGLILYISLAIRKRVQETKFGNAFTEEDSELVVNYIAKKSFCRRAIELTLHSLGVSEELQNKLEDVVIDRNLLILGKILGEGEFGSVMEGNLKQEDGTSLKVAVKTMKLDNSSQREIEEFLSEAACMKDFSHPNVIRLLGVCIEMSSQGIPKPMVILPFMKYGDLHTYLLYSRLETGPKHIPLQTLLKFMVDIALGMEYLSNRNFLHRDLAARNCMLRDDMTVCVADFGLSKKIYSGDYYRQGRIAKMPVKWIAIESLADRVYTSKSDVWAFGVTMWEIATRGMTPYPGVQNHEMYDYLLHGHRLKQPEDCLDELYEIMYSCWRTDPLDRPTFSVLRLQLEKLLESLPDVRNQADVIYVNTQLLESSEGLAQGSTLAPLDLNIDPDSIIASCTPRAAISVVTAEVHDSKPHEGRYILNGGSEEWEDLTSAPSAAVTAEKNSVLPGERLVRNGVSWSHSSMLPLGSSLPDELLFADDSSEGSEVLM
# [3] = biological target: T2, Tyrosine-protein kinase Mer (Homo sapiens); conditions: at 10 µM
# [4] = biological target: Hepatocyte growth factor receptor (Homo sapiens) (UniProt P08581); conditions: at 1 µM
# [5] = biological target: Hepatocyte growth factor receptor (Homo sapiens) (UniProt P08581); conditions: at 10 µM
# [6] = biological target: MAP kinase-interacting serine/threonine-protein kinase 2 (Homo sapiens) (UniProt Q9HBH9); conditions: at 10 µM
# [7] = biological target: T3, Muscle, skeletal receptor tyrosine-protein kinase (Homo sapiens) (UniProt O15146); conditions: at 1 µM
# T3 sequence (whole entry): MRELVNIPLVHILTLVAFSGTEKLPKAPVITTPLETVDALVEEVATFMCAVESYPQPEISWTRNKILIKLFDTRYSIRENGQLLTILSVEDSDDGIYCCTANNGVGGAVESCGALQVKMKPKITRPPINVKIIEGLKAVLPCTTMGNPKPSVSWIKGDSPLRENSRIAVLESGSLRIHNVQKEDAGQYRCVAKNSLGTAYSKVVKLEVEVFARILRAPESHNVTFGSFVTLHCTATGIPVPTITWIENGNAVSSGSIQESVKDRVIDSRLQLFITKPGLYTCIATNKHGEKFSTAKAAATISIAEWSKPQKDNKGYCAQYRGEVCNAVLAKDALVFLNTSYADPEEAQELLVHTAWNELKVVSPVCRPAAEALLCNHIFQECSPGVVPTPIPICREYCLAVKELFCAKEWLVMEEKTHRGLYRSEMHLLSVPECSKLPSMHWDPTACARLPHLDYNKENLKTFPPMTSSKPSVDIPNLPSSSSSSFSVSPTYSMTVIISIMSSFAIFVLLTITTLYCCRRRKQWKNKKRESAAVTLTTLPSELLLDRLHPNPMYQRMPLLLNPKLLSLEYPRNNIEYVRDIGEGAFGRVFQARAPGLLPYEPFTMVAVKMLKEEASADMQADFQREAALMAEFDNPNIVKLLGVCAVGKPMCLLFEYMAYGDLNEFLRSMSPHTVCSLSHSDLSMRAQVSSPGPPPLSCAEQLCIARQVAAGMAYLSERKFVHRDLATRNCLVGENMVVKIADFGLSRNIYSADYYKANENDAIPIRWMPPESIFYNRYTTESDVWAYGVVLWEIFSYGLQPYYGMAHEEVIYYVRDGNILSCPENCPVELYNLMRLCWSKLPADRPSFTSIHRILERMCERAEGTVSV
# [8] = biological target: T3, Muscle, skeletal receptor tyrosine-protein kinase (Homo sapiens); conditions: at 10 µM
# [9] = biological target: T4, Serine/threonine-protein kinase Nek11 (Homo sapiens) (UniProt Q8NG66); conditions: at 1 µM
# T4 sequence (whole entry): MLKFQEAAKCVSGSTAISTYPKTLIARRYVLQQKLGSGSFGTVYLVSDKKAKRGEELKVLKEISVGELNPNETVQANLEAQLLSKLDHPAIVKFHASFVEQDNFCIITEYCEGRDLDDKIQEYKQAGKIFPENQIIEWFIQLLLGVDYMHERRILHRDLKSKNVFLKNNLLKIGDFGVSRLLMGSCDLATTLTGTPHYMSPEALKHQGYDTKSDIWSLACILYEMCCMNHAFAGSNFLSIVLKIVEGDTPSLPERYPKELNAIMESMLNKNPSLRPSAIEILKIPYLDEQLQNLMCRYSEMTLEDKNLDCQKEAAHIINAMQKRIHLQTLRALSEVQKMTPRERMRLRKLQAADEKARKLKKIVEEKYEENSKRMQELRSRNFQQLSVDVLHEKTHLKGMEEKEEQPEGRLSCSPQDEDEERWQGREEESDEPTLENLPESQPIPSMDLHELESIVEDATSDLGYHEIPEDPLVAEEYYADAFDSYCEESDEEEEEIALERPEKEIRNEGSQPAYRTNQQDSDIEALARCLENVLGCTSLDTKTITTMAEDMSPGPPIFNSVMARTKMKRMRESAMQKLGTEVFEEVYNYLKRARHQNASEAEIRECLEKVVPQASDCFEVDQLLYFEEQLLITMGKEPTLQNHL
# [10] = biological target: T4, Serine/threonine-protein kinase Nek11 (Homo sapiens); conditions: at 10 µM
# [11] = biological target: T5, Serine/threonine-protein kinase Nek2 (Homo sapiens) (UniProt P51955); conditions: at 1 µM
# T5 sequence (whole entry): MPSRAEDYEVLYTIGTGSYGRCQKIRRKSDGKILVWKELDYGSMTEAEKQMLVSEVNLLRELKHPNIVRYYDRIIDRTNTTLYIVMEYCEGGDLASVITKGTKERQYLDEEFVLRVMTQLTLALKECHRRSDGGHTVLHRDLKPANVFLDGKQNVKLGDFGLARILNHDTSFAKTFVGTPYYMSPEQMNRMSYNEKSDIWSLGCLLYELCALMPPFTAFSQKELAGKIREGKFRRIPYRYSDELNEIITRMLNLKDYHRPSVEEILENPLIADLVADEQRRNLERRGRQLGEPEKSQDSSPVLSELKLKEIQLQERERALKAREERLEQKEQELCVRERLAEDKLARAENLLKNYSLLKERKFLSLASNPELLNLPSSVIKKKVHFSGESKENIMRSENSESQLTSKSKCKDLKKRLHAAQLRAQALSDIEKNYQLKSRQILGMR
# [12] = biological target: T5, Serine/threonine-protein kinase Nek2 (Homo sapiens); conditions: at 10 µM
# [13] = biological target: T6, Serine/threonine-protein kinase Nek3 (Homo sapiens) (UniProt P51956); conditions: at 1 µM
# T6 sequence (whole entry): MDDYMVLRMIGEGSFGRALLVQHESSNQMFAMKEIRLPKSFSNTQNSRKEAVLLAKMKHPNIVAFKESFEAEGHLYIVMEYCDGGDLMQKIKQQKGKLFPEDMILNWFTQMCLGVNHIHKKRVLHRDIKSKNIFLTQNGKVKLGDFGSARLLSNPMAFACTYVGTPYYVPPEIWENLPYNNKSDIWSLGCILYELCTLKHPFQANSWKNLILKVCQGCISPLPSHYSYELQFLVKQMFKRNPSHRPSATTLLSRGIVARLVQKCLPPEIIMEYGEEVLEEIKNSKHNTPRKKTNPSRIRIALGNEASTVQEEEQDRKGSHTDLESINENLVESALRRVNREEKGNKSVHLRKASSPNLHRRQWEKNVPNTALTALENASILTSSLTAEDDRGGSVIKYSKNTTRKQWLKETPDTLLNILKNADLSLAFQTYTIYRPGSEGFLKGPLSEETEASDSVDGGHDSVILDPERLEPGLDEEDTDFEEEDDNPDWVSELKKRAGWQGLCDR
# [14] = biological target: T6, Serine/threonine-protein kinase Nek3 (Homo sapiens); conditions: at 10 µM
# [15] = biological target: Serine/threonine-protein kinase tousled-like 2 (Homo sapiens) (UniProt Q86UE8); conditions: at 1 µM
# [16] = biological target: Serine/threonine-protein kinase tousled-like 2 (Homo sapiens) (UniProt Q86UE8); conditions: at 10 µM
# [17] = biological target: T7, Testis-specific serine/threonine-protein kinase 1 (Homo sapiens) (UniProt Q9BXA7); conditions: at 1 µM
# T7 sequence (whole entry): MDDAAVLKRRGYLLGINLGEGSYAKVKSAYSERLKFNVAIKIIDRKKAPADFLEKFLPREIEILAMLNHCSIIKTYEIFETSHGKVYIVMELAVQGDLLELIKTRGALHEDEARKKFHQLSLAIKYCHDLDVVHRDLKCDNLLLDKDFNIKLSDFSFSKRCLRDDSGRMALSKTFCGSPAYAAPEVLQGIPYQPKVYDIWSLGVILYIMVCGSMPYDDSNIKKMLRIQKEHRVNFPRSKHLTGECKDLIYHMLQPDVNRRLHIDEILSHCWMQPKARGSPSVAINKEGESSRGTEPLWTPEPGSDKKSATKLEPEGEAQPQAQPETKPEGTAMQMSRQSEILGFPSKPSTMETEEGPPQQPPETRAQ
# [18] = biological target: T7, Testis-specific serine/threonine-protein kinase 1 (Homo sapiens); conditions: at 10 µM
# [19] = biological target: T1, Testis-specific serine/threonine-protein kinase 2 (Homo sapiens); conditions: at 10 µM
# [20] = biological target: MAP kinase-interacting serine/threonine-protein kinase 2 (Homo sapiens) (UniProt Q9HBH9); conditions: at 1 µM
# Sequence of MAP kinase-interacting serine/threonine-protein kinase 2 (Homo sapiens) (Q9HBH9 whole entry, looked up): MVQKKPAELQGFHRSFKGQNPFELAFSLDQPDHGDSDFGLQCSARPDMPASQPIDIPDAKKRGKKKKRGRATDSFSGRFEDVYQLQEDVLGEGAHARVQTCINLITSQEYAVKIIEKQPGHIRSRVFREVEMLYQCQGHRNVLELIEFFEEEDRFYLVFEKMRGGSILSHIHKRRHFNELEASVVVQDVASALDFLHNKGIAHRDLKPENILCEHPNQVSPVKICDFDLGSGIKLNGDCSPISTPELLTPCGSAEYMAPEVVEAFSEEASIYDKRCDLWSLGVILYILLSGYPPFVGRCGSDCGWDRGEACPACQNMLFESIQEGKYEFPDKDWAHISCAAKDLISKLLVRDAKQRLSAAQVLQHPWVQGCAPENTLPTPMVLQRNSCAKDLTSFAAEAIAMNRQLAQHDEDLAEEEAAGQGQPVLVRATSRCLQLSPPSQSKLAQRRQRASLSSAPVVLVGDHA
# Sequence of Serine/threonine-protein kinase tousled-like 2 (Homo sapiens) (Q86UE8 whole entry, looked up): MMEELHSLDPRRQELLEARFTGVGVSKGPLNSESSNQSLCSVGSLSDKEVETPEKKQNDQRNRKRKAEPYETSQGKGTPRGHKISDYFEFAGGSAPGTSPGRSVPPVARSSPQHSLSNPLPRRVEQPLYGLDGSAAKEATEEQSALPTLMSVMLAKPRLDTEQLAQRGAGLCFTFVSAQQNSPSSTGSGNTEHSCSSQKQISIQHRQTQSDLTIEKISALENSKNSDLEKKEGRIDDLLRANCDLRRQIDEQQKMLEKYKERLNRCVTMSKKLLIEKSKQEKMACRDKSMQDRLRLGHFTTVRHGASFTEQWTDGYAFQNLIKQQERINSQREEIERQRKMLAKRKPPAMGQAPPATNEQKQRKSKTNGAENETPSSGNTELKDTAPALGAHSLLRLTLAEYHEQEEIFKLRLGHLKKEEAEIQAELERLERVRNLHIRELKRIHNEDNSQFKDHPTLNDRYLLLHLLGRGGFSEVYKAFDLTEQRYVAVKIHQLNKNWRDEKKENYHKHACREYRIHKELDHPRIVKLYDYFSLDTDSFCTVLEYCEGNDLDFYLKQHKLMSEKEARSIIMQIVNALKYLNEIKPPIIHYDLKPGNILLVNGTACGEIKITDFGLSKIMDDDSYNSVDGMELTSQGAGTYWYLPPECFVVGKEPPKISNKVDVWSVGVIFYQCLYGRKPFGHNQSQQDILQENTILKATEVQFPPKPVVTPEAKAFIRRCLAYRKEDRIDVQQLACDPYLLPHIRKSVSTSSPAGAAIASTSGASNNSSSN
# Sequence of Hepatocyte growth factor receptor (Homo sapiens) (P08581 whole entry): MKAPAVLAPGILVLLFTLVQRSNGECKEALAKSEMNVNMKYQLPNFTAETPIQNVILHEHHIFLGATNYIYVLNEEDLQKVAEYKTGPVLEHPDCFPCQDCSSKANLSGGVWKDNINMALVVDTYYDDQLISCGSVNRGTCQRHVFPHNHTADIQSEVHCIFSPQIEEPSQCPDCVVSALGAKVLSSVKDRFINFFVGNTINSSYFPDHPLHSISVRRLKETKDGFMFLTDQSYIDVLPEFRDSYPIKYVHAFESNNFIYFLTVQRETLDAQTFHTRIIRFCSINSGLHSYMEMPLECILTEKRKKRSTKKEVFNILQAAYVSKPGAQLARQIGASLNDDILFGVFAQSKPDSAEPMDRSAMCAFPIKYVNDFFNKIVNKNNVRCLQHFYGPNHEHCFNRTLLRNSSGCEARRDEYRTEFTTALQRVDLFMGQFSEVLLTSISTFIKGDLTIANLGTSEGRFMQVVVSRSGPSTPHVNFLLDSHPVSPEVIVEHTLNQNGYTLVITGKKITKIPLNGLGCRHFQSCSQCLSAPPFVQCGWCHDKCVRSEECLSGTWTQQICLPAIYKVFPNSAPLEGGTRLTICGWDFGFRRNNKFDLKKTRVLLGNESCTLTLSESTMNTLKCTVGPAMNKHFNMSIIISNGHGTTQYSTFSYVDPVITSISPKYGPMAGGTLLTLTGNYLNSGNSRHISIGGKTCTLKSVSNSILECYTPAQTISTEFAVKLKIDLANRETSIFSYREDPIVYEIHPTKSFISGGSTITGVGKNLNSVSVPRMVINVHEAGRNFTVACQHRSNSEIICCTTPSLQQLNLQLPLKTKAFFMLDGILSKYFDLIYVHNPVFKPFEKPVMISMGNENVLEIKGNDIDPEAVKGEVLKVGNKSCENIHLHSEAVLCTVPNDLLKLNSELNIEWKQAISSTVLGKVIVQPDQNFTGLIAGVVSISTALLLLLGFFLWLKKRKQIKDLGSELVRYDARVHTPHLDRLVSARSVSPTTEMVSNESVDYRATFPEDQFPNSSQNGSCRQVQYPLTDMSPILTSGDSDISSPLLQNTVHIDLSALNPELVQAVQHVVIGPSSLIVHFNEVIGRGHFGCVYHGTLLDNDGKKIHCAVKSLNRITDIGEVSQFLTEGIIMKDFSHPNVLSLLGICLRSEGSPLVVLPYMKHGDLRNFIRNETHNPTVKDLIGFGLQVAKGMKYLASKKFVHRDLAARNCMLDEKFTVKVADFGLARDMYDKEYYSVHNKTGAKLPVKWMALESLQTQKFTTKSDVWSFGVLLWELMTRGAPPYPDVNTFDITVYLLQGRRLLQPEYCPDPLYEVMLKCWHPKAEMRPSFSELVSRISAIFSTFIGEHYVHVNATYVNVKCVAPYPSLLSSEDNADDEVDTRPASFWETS
smiles,measurement,setting,value
Ic1cccc(CSc2nnc(-c3ccncc3)o2)c1,residual activity,[1],87%
CCN(CC)CCCCN1c2ccccc2Oc2ccc(Cl)cc21,residual activity,[1],109%
CC(C)[C@H](CO)Nc1nc(Nc2cccc(Cl)c2)c2ncn(C(C)C)c2n1,residual activity,[2],26%
same,residual activity,[3],0%
same,residual activity,[4],83%
same,residual activity,[5],73%
same,residual activity,[6],98%
same,residual activity,[7],48%
same,residual activity,[8],5%
same,residual activity,[9],59%
same,residual activity,[10],38%
same,residual activity,[11],90%
same,residual activity,[12],53%
same,residual activity,[13],84%
same,residual activity,[14],89%
same,residual activity,[15],100%
same,residual activity,[16],81%
same,residual activity,[17],97%
same,residual activity,[18],72%
same,residual activity,[1],94%
same,residual activity,[19],79%
CN(C)c1ccc(/C=C2\C(=O)Nc3ccccc32)cc1,residual activity,[1],92%
CO[C@@H]1[C@H](N(C)C(=O)c2ccccc2)C[C@H]2O[C@]1(C)n1c3ccccc3c3c4c(c5c6ccccc6n2c5c31)C(=O)NC4,residual activity,[1],51%
O=C1NC(=O)C(c2cn(CCCO)c3ncccc23)=C1c1cnccn1,residual activity,[1],59%
COc1cc2ncnc(N3CCN(C(=O)Nc4ccc(Oc5ccccc5)cc4)CC3)c2cc1OC,residual activity,[1],96%
Oc1ccc(-c2nc(-c3ccc(F)cc3)c(-c3ccncc3)[nH]2)cc1,residual activity,[1],103%
Cn1sc(=O)n(Cc2ccccc2)c1=O,residual activity,[1],88%
Nc1cccc(-c2cc3c(Oc4cccc(O)c4)ncnc3[nH]2)c1,residual activity,[1],82%
N/C(=N\[N+](=O)[O-])N/N=C\c1ccc(-c2cccc([N+](=O)[O-])c2)o1,residual activity,[7],93%
same,residual activity,[8],91%
same,residual activity,[9],73%
same,residual activity,[10],72%
same,residual activity,[13],74%
same,residual activity,[14],93%
same,residual activity,[15],95%
same,residual activity,[16],90%
same,residual activity,[1],91%
same,residual activity,[19],80%
CN[C@@H]1C[C@H]2O[C@@](C)([C@@H]1OC)n1c3ccccc3c3c4c(c5c6ccccc6n2c5c31)C(=O)NC4,residual activity,[13],105%
same,residual activity,[14],67%
same,residual activity,[15],1%
same,residual activity,[16],1%
COc1ccc(Cl)cc1NC(=O)Nc1cc(C)nc2ccccc12,residual activity,[1],100%
COc1ccc(C(=O)Nc2sc3c(c2C(N)=O)CCCC3)cc1OC,residual activity,[1],94%
Cc1nc(-c2ccccc2)c(-c2ccncc2)o1,residual activity,[1],97%
CNc1cc2c(Nc3cccc(Br)c3)ncnc2cn1,residual activity,[1],104%
O=[N+]([O-])/C=C/c1ccc2c(c1)OCO2,residual activity,[2],106%
same,residual activity,[3],108%
same,residual activity,[4],111%
same,residual activity,[5],96%
same,residual activity,[20],116%
same,residual activity,[6],105%
same,residual activity,[7],127%
same,residual activity,[8],114%
same,residual activity,[9],90%
same,residual activity,[10],106%
same,residual activity,[11],87%
same,residual activity,[12],98%
same,residual activity,[14],107%
same,residual activity,[15],99%
same,residual activity,[16],97%
same,residual activity,[17],96%
same,residual activity,[18],94%
same,residual activity,[1],87%
same,residual activity,[19],74%
c1cc(-c2cnn3cc(-c4ccc(OCCN5CCCCC5)cc4)cnc23)ccn1,residual activity,[2],33%
same,residual activity,[3],3%
same,residual activity,[20],56%
same,residual activity,[6],24%
same,residual activity,[7],18%
same,residual activity,[8],1%
same,residual activity,[12],86%
same,residual activity,[16],74%
same,residual activity,[17],76%
same,residual activity,[18],45%

# From ChEMBL document CHEMBL2218924, “A broad activity screen in support of a chemogenomic map for kinase signalling research and drug discovery” (Biochem J, 2013)
